An excerpt weighted towards active compounds, which were near 3.3% of everything screened.
AmpC inh detg: inhibitors of E. coli AmpC beta-lactamase with detergent | Potency, µM (highest dose often 114 µM), most hits filed as inhibitors | 370,000 compounds, 0.041% hits | P00811 | AmpC hydrolysis of nitrocefin, absorbance 480 nm, 0.01% Triton | AID 485294; further: nearly all actives have a fitted effect of over 25% in size
Target sequence (P00811 whole entry, looked up): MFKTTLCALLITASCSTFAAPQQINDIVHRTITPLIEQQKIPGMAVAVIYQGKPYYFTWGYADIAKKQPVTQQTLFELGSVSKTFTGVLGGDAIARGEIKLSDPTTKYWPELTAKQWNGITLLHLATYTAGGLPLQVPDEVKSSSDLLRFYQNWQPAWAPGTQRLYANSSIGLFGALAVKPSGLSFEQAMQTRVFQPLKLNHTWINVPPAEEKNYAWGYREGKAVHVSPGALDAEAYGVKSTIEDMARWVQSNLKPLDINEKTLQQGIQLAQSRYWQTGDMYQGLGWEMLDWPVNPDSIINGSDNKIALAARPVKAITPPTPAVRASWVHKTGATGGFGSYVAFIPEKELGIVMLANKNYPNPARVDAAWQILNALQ
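20 mM phosphate pH 7.0 + 0.01% (detergent screen) or 0.0001% Triton X-100; 5.3 nM AmpC reagent; cpd preinc 15 min RT; nitrocefin (800 uM stock) to start; A480 q20 s × 4 min; Activity was normalised to no-enzyme and no-compound control wells.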
AmpC inh no detg: AmpC beta-lactamase inhibition without detergent. AID 485341. Potency, µM (doses to about 57.1 µM), usual class: inhibitors. 330,000 compounds, 0.52% hits. AmpC nitrocefin hydrolysis, absorbance 480 nm, 0.0001% Triton. P00811; further: nearly all actives have a fitted effect of over 20% in size
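AmpC (5.3 nM in the dispensed reagent) in 20 mM phosphate pH 7.0 with 0.01% (detergent screen) or 0.0001% Triton X-100 was preincubated with compounds for 15 min at room temperature. Nitrocefin was then added from an 800 uM solution, and hydrolysis was followed at 480 nm.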
SARS PLP yeast: SARS-CoV PLP inhibition in yeast. AID 485353. 330,000 compounds, 0.19% hits. S. cerevisiae expressing SARS-CoV PLpro, growth rescue. Potency, µM (titrated, usually from 32.9 µM), usual class: activators; calls by dose curve; further: nearly all actives have a fitted effect of over 55% in size
RE007 growth inh: less growth of the S. pombe RE007 Vpr strain; S. pombe RE007 Vpr strain, BacTiter-Glo ATP luminescence, 24 h; Potency, µM (titrated, usually from 92.2 µM), hits mostly inhibitors; 360,000 compounds, 0.21% hits; active means well fitted falling curve with a large enough effect; inconclusive means small, poorly fitted or top-dose-only effect; inactive means no such curve, though single readings can be large or run the other way; further: nearly all actives have a fitted effect of over 50% in size
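Fission yeast strain RE007, carrying one chromosomally integrated HIV-1 vpr copy, was seeded at OD 0.01 in PMG+AL medium with 23 nL pinned compound. After 24 h at 30 °C and 99% humidity, viability was read by BacTiter-Glo luminescence.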
TbPYK inhibitor: blocks Trypanosoma brucei pyruvate kinase. Q57TT1. TbPYK enzyme, Kinase-Glo Plus ATP luminescence, 45 min. Potency, µM (highest dose often 76.8 µM), hits mostly inhibitors. 410,000 compounds, 0.12% hits. AID 624173; further: nearly all actives have a fitted effect of over 50% in size
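Luminescent Kinase-Glo Plus end-point after 45 min room-temperature reaction of T. brucei pyruvate kinase started with 130 uM ADP (final). Buffer TEA 50 mM pH 7.2 with KCl, MgCl2, BSA, Tween-20; titration-based qHTS with fitted concentration-effect curves.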
Sm TGR block: blocks Schistosoma mansoni thioredoxin glutathione reductase; Q962Y6; purified TGR, DTNB reduction, TNB absorbance 405 nm; Potency, µM (doses to about 114 µM), hits mostly inhibitors; 360,000 compounds, 3% hits; further: nearly all actives have a fitted effect of over 60% in size
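First, TGR (20 nM dispensed) and NADPH were mixed with compound. Second, a 15 min room-temperature incubation followed. Third, further NADPH and then DTNB were added to start the reaction. Finally, TNB absorbance was monitored kinetically.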
Numbers stand for hits; – = inactive; ? = inconclusive; · = no result given; ! = repeats disagree; [ ] = dose if it differs, or a comment. Unless noted, the call rests on the fitted dose curve; in most records, active means well fitted curve in the direction sought with a large enough effect; inconclusive means small, poorly fitted or top-dose-only effect, or another doubt; inactive means no such curve, though single readings can be large; an effect the other way counts as inactive or inconclusive.

SMILES	AmpC inh detg	AmpC inh no detg	SARS PLP yeast	RE007 growth inh	TbPYK inhibitor	Sm TGR block
Cc1cc(N2CCC(C(=O)Nc3ccc(F)cc3C)CC2)n2nc(C)c(-c3ccc(Cl)cc3)c2n1	–	·	·	·	–	–
CCCNC(=O)c1nnsc1S(=O)c1ccc(Cl)cc1 (stereo not given)	–	–	–	3.5µM	–	0.32µM
O=C(NC(=S)Nc1ccccc1O)c1ccc(-c2ccc(Cl)cc2)o1	–	–	–	–	–	–
COc1ccc(N(CC(=O)NCc2ccco2)S(=O)(=O)c2ccc(C)cc2)cc1OC	–	–	–	–	–	–
CSCc1ccc(C(=O)NCCSc2ccc(Br)cc2)cc1	–	–	–	–	–	–
C#CCOCCOCCOCCNc1nc(N2CCN(C(=O)[C@H](CCC(=O)O)n3cc(C(N)Cc4ccc(O)cc4)nn3)CC2)nc(N2CCN(C(=O)[C@H](Cc3ccc(O)cc3)n3cc(C(N)CC(C)C)nn3)CC2)n1 (stereo not given in full)	–	–	–	·	·	14.1µM
N#CC1=C(SCc2ccccc2)NC(=O)CC1c1ccco1 (stereo not given)	?	–	–	–	–	35µM
C#CCOCCOCCOCCNc1nc(N2CCN(C(=O)[C@H](CCC(=O)O)n3cc(C(N)CC(C)C)nn3)CC2)nc(N2CCN(C(=O)[C@H](Cc3ccc(O)cc3)n3cc(C(N)CC(C)C)nn3)CC2)n1 (stereo not given in full)	–	–	–	–	–	–
Nc1nonc1C(=O)NCCN=Cc1cc(Cc2ccccc2)cc(Br)c1O	–	–	–	16µM	–	–
O=[N+]([O-])c1cc(Cl)c(O)c2ncccc12	–	–	–	?	–	11.2µM
COc1ccccc1NC1=C(Cl)C(=O)N(C2CCCCC2)C1=O	–	14µM	–	–	–	–
COC(=O)c1c(NC(=O)CCCOc2ccc(C(C)(C)C)cc2)sc2c1C(C(=O)OC)CC2 (stereo not given)	–	·	·	·	–	–
O=C(NCc1ccco1)c1ccc(S(=O)(=O)N2CCCCC2)cc1	–	–	–	–	–	–
O=C(CCS(=O)(=O)c1nc(-c2cccs2)cc(C(F)(F)F)n1)Nc1cccc(O)c1	–	·	·	·	–	32µM
CCCC(O)(CCN1CCOCC1)c1ccc(Cl)cc1 (stereo not given)	?	–	–	–	–	20µM
CCCCCCCCOc1ccc(C2CC(=O)NC2=O)cc1 (stereo not given)	–	–	–	–	–	100µM
O=C(COc1ccccc1)Nc1cccc(-c2nnc(-c3ccccc3)o2)c1	–	–	–	–	–	–
CC(/C=C/c1ccco1)=N\NC(=O)CNc1ccc2ccccc2c1	–	–	–	–	–	–
COc1ccc(OC)c(C2c3c(oc4ccc(C)cc4c3=O)C(=O)N2CCCN(C)C)c1 (stereo not given)	–	·	·	·	–	–
O=C1C(Cl)=C(Nc2ccccc2O)C(=O)N1c1ccccc1	?	–	–	?	–	22µM
COc1cc(C(=O)NC2CCCNC2)cc(OC)c1OC (stereo not given)	–	–	–	·	–	35µM
Cn1cc(Cl)c(-c2n[nH]c(=S)n2C2CCCCC2)n1	?	–	–	–	7.1µM	–
O=C(CC1C(=O)CCCC1=O)c1ccccc1	–	–	–	–	–	40µM
O=C(CCOc1ccccc1)N(Cc1cccnc1)c1nc2c(F)cccc2s1	–	·	·	·	–	2.2µM
COC(=O)/C(=C/c1ccco1)NC(=O)c1ccc(Br)o1	–	–	–	–	–	22µM
SMILES	AmpC inh detg	AmpC inh no detg	SARS PLP yeast	RE007 growth inh	TbPYK inhibitor	Sm TGR block
CCOc1ccc(CCNC(=O)Cn2ncn3c(cc4sc(C)cc43)c2=O)cc1OCC	–	·	·	·	–	–
O=C(Nc1ccc(-c2nc3cc(NC(=O)c4ccc(Cl)cc4)ccc3o2)cc1)c1ccc(Cl)cc1	–	·	·	·	–	–
COc1ccc(S(=O)(=O)CCC(=O)NCCc2cccc(C)c2)cc1	?	–	–	–	–	–
CCOc1ccc(NC(=O)Cn2c(C)cc3ccccc3c2=O)cc1	–	·	·	·	–	–
CCc1cnc2c(c1SC(C(C)=O)C(=O)N(C)C)c(=O)n(C)c(=O)n2C (stereo not given)	–	·	·	·	14µM	–
CCn1cc(C(=O)N2CCN(c3cccc(Cl)c3)CC2)c(=O)c2cc(S(=O)(=O)N3CCOCC3)ccc21	–	·	·	·	–	–
Cc1cc(NC(=O)CCCS(=O)(=O)c2nc(-c3cccs3)cc(C(F)(F)F)n2)no1	–	–	–	–	–	13µM
COc1ccccc1N1C(=O)C(Cl)=C(Nc2ccccc2O)C1=O	–	–	–	–	–	8.9µM
Cc1cc2oc(C(=O)Nc3sc4c(c3C(=O)NCc3ccccc3)CCCC4)cc(=O)c2cc1C	–	·	·	·	–	–
CC(=O)Nc1ccc(N=Nc2ccccc2)cc1	?	–	–	?	–	–
CCOc1cc(/C=C2\C(=O)N(c3nc(-c4ccc(Br)cc4)cs3)N=C2c2ccccc2)ccc1O	–	16µM	–	–	–	–
CCc1ccc(CNC(=O)c2ccc3c(c2)nc2n3CCOC2)cc1	–	·	·	·	–	–
COC(=O)C1=C(C)NC(C)=C(C(=O)O[C@H]2CCN(Cc3ccccc3)C2)C1c1cccc([N+](=O)[O-])c1 (stereo not given in full)	·	·	·	·	–	·
COc1ccc(S(=O)(=O)N2CCCN(CC(=O)C(C)(C)C)CC2)cc1	–	–	–	–	–	10µM
Cc1cc(C(=O)CCl)c(C)n1-c1cccc(S(=O)(=O)N2CCOCC2)c1	–	–	?	–	–	3.5µM
CCOC(=O)c1sc(Nc2cccc(Cl)c2)nc1C	–	–	–	–	–	–
Cc1ccc(CN2CCNC(=O)C2CC(=O)N(C)C(C2CC2)C2CC2)o1 (stereo not given)	–	–	–	–	–	25.1µM
Cc1ncsc1CCOC(=O)c1ccc(N2CCOCC2)c([N+](=O)[O-])c1	–	–	–	–	–	–
Cc1ccc2c(c1)sc[n+]2Cc1ccccc1	–	–	–	–	?	5.6µM
CC(C)c1nn2c(=O)cc(COC(=O)c3ccc(NC(=O)c4ccccc4Cl)cc3)nc2s1	–	·	·	·	–	–
Oc1ccccc1C1CC(c2cccs2)=NC(c2ccc(Cl)cc2)N1 (stereo not given)	–	–	–	?	–	?
O=C(N/N=C/c1oc(O)c2ccccc12)c1ccccc1O	?	–	–	–	–	–
CC(=O)Nc1ccc(NC(=O)c2cnn(-c3ccccc3)c2C2CCN(C(=O)OC(C)(C)C)CC2)cc1	–	·	·	·	–	5µM
Cc1cc(C)cc(NC(=O)CCN2C(=O)c3ccccc3Sc3ncccc32)c1	–	·	·	·	–	40µM
CCCCOc1ccc(S(=O)(=O)Nc2ccc(-c3ccc(N4CCC(C)CC4)nn3)cc2)cc1	–	·	·	·	–	–
CC1CN(C2CCN(S(=O)(=O)c3ccccc3)CC2)CC(C)O1 (stereo not given)	?	–	–	–	–	–
O=C1c2ccccc2-c2onc3c(Oc4ccccc4)cc(O)c1c23	–	–	–	·	·	45µM
CCC(C)N(CC(=O)Nc1cccc(C)c1C)C(=O)CCl (stereo not given)	–	–	–	–	–	20µM
CNC(=S)N/N=C(\C)c1ccc(Cl)s1	–	–	?	–	–	–
O=C(C=Cc1ccco1)c1ccco1	·	·	·	?	–	·

Screening data deposited in PubChem by National Center for Advancing Translational Sciences (NCATS).
